The results in this text go back to paper PMC7862700, “An all-to-all approach to the identification of sequence-specific readers for epigenetic DNA modifications on cytosine”.

Holding throughout (test): DAPPL (digital affinity profiling via proximity ligation, sequencing); 10 mM Tris-HCl pH 7.5, 50 mM NaCl, 1 mM DTT, 4% glycerol, room temperature, 30 min; GST-TFs on glutathione beads, 16-mer random dsDNA library, 0.1% formaldehyde crosslink after washing; high values mean tight binding
Common to all, as to conditions: protein: recombinant; tags: N-terminal GST; dsDNA, one strand shown

One test concerns the target T1, FLI1 (Homo sapiens, UniProt Q01543 1-452).
T1 sequence: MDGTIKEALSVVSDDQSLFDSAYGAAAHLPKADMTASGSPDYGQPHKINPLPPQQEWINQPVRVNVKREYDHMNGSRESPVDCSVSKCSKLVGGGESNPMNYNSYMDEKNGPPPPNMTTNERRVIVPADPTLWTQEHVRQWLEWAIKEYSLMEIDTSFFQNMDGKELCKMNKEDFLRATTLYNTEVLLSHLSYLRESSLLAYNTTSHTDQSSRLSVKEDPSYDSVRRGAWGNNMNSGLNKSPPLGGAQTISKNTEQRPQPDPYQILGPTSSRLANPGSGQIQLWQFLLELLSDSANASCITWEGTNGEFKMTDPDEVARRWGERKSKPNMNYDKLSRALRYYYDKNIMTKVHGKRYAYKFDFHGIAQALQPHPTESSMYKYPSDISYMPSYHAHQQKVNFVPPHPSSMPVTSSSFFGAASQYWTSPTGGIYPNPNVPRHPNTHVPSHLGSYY
Summed up:
(§1)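 Binding signal is given per hexamer as its read frequency for a factor divided by its frequency in the tag-only sample. GST-fused human transcription factors were expressed in yeast, captured on glutathione beads, barcoded with DNA and pooled with that sample, then incubated with 200 nmole of a 16-mer random double-stranded DNA library in Tris/NaCl/DTT/glycerol buffer for 30 min at room temperature. The pools were then washed, crosslinked, proximity-ligated, amplified by PCR and sequenced on an Illumina NextSeq500.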

A further test addresses T2, ELK1 (Homo sapiens, UniProt P19419 1-428).
T2 sequence: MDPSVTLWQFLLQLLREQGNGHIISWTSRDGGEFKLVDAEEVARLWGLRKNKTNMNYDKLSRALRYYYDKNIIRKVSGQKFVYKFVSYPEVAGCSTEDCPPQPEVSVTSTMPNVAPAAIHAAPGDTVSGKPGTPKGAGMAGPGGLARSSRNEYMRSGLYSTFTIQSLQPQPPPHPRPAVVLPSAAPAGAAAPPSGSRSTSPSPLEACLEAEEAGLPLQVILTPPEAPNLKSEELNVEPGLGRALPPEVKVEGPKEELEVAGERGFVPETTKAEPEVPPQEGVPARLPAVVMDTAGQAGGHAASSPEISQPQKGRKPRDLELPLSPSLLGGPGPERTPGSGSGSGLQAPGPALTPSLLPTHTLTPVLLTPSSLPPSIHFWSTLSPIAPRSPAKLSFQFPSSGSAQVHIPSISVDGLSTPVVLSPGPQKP
Summed up: as §1

The next test has as its target T3, GABPA (Homo sapiens, UniProt Q06546 1-454).
T3 sequence: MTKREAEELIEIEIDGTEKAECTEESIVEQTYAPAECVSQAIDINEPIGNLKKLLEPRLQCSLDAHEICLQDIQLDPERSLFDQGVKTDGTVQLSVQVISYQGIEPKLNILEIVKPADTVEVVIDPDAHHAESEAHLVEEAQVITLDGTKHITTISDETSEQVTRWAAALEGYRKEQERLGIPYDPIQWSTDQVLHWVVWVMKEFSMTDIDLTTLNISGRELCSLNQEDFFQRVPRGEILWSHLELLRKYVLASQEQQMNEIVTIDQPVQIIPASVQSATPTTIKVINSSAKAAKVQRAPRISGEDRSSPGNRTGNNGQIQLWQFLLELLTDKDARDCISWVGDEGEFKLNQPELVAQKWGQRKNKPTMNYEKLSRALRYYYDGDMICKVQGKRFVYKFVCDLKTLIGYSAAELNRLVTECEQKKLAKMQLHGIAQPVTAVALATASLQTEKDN
In outline: as §1

In another test the target is T4, ERG (Homo sapiens, UniProt P11308 1-479).
T4 sequence: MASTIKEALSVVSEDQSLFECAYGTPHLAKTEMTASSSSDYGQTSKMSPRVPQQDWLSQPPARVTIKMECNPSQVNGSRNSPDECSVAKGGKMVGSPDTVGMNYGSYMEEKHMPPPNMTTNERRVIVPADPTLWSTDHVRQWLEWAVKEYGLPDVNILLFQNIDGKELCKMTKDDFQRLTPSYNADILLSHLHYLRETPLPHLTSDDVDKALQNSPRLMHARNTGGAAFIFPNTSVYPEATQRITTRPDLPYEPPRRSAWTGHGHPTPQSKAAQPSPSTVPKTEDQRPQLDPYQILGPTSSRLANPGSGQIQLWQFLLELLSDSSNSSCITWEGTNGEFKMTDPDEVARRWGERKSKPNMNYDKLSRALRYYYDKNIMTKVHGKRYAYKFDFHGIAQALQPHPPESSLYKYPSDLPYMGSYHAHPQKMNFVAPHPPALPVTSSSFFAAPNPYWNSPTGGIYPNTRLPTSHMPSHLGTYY
Summed up: as §1

Another test deals with ELF1 (Homo sapiens, UniProt P32519 1-619). In outline: as §1
ELF1, sequence (P32519 whole entry): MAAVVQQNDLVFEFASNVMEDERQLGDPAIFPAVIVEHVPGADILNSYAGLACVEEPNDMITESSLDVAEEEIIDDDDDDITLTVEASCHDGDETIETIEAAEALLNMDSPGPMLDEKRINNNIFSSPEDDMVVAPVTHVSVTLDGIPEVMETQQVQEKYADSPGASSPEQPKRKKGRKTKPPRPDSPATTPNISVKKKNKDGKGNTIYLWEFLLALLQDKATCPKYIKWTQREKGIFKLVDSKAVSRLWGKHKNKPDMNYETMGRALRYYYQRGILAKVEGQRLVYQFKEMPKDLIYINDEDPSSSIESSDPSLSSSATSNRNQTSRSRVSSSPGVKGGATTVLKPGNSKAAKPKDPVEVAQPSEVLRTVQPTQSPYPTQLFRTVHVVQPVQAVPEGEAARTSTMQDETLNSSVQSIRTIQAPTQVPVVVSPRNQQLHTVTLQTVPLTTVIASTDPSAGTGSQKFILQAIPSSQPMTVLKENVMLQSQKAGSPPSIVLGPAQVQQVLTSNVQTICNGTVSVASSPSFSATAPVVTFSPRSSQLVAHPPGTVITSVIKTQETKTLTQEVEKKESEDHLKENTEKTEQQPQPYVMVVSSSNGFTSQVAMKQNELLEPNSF
For another test, the target named is T5, EHF (Homo sapiens, UniProt Q9NZC4 1-300).
T5 sequence: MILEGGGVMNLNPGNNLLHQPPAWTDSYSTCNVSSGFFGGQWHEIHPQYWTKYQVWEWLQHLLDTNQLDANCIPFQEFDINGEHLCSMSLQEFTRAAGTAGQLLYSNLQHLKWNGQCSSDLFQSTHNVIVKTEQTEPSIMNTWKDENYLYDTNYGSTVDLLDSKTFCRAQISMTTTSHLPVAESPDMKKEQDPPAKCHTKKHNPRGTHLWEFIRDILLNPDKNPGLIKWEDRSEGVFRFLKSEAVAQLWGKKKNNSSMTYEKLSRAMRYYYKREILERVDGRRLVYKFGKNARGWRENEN
Summed up: as §1

A further test deals with SPI1 (Homo sapiens, UniProt P17947 1-270). Summed up: as §1
The next test deals with SPIB (Homo sapiens, UniProt Q01892 1-262). In outline: as §1
SPIB, sequence (Q01892 whole entry): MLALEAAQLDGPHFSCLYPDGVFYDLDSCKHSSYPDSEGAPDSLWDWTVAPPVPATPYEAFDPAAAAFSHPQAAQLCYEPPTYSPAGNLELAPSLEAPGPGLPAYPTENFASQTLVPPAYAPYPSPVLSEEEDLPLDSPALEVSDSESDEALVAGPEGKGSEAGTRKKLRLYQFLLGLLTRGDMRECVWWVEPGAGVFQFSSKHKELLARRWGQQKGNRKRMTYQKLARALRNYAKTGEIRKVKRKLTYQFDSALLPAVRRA
Another test addresses T6, ELK3 (Homo sapiens, UniProt P41970 1-407).
T6 sequence: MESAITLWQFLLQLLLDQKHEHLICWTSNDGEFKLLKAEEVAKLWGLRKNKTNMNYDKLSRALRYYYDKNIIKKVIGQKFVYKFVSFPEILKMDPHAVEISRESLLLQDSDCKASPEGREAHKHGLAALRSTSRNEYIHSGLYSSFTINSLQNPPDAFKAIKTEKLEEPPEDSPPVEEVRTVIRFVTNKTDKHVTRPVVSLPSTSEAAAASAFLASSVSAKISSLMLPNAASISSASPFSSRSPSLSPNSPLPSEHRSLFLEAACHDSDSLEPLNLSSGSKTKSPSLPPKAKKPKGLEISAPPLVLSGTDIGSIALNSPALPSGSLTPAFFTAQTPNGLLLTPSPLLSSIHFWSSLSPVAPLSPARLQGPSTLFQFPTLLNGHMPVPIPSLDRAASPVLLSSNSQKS
Summed up:
as §1

With TTTCGG, the binding signal in the test with FLI1 is 1.08 fold enrichment (6-mer frequency, TF over GST control); with ELK1, 1.14 fold enrichment (6-mer frequency, TF over GST control); with GABPA, 1.14 fold enrichment (6-mer frequency, TF over GST control); with ERG, 1.26 fold enrichment (6-mer frequency, TF over GST control); with ELF1 it was 1.22 fold enrichment (6-mer frequency, TF over GST control); in the test with EHF it was 1.18 fold enrichment (6-mer frequency, TF over GST control). Further, the binding signal is 1.36 fold enrichment (6-mer frequency, TF over GST control) with SPI1; 1.14 fold enrichment (6-mer frequency, TF over GST control) with SPIB; 1.22 fold enrichment (6-mer frequency, TF over GST control) in the test with ELK3.
As for TGGTCT, the binding signal with FLI1 was 1.56 fold enrichment (6-mer frequency, TF over GST control); with ELK1 it was 1.69 fold enrichment (6-mer frequency, TF over GST control); with GABPA, 1.47 fold enrichment (6-mer frequency, TF over GST control); in the test with ERG, 1.49 fold enrichment (6-mer frequency, TF over GST control); in the test with ELF1, 1.49 fold enrichment (6-mer frequency, TF over GST control); with EHF, 1.66 fold enrichment (6-mer frequency, TF over GST control). The binding signal with SPI1 is 1.58 fold enrichment (6-mer frequency, TF over GST control); in the test with SPIB it was 1.76 fold enrichment (6-mer frequency, TF over GST control); in the test with ELK3 it was 1.65 fold enrichment (6-mer frequency, TF over GST control).
With TCTTTC, the binding signal in the test with FLI1 is 1.43 fold enrichment (6-mer frequency, TF over GST control); with ELK1, 1.27 fold enrichment (6-mer frequency, TF over GST control); with GABPA, 1.41 fold enrichment (6-mer frequency, TF over GST control); in the test with ERG, 1.3 fold enrichment (6-mer frequency, TF over GST control); in the test with ELF1, 1.37 fold enrichment (6-mer frequency, TF over GST control); with EHF it was 1.43 fold enrichment (6-mer frequency, TF over GST control). Moreover, the binding signal in the test with SPI1 was 1.51 fold enrichment (6-mer frequency, TF over GST control); with SPIB, 1.41 fold enrichment (6-mer frequency, TF over GST control); with ELK3, 1.39 fold enrichment (6-mer frequency, TF over GST control).
CATTCT: the binding signal with FLI1 was 1.37 fold enrichment (6-mer frequency, TF over GST control); in the test with ELK1 it was 1.33 fold enrichment (6-mer frequency, TF over GST control); with GABPA, 1.25 fold enrichment (6-mer frequency, TF over GST control); in the test with ERG, 1.27 fold enrichment (6-mer frequency, TF over GST control); in the test with ELF1, 1.4 fold enrichment (6-mer frequency, TF over GST control); with EHF, 1.35 fold enrichment (6-mer frequency, TF over GST control). The binding signal in the test with SPI1 was 1.26 fold enrichment (6-mer frequency, TF over GST control); with SPIB it was 1.22 fold enrichment (6-mer frequency, TF over GST control); with ELK3, 1.28 fold enrichment (6-mer frequency, TF over GST control).
For TGCTCG, the binding signal is 1.3 fold enrichment (6-mer frequency, TF over GST control) in the test with FLI1; 1.2 fold enrichment (6-mer frequency, TF over GST control) in the test with ELK1; 1.21 fold enrichment (6-mer frequency, TF over GST control) with GABPA; 1.17 fold enrichment (6-mer frequency, TF over GST control) with ERG; 1.18 fold enrichment (6-mer frequency, TF over GST control) with ELF1; 1.17 fold enrichment (6-mer frequency, TF over GST control) in the test with EHF. Also, the binding signal with SPI1 is 1.35 fold enrichment (6-mer frequency, TF over GST control); in the test with SPIB it was 1.27 fold enrichment (6-mer frequency, TF over GST control); with ELK3, 1.04 fold enrichment (6-mer frequency, TF over GST control).
TCTACC: the binding signal was 1.54 fold enrichment (6-mer frequency, TF over GST control) in the test with FLI1; 1.67 fold enrichment (6-mer frequency, TF over GST control) with ELK1; 1.58 fold enrichment (6-mer frequency, TF over GST control) with GABPA; 1.61 fold enrichment (6-mer frequency, TF over GST control) in the test with ERG; 1.59 fold enrichment (6-mer frequency, TF over GST control) in the test with ELF1; 1.61 fold enrichment (6-mer frequency, TF over GST control) in the test with EHF. Moreover, the binding signal was 1.54 fold enrichment (6-mer frequency, TF over GST control) with SPI1; 1.68 fold enrichment (6-mer frequency, TF over GST control) in the test with SPIB; 1.43 fold enrichment (6-mer frequency, TF over GST control) with ELK3.
Take ATTAAA: the binding signal is 1.14 fold enrichment (6-mer frequency, TF over GST control) with FLI1; 1.1 fold enrichment (6-mer frequency, TF over GST control) in the test with ELK1; 1.16 fold enrichment (6-mer frequency, TF over GST control) in the test with GABPA; 1.09 fold enrichment (6-mer frequency, TF over GST control) with ERG; 1.2 fold enrichment (6-mer frequency, TF over GST control) in the test with ELF1; 1.14 fold enrichment (6-mer frequency, TF over GST control) in the test with EHF. The binding signal is 1.13 fold enrichment (6-mer frequency, TF over GST control) in the test with SPI1; 1.19 fold enrichment (6-mer frequency, TF over GST control) with SPIB; 1.16 fold enrichment (6-mer frequency, TF over GST control) in the test with ELK3.
